# Sfp inh – inhibitors of Bacillus subtilis Sfp phosphopantetheinyl transferase. Potency, µM, without a hit: largest response in the series, negative = inhibition, most hits filed as inhibitors. Biochemical Sfp PPTase activity, qHTS. actives 3.5% (n = 310,000). Q9F4F7;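 note: the enzyme is Sfp with the accession as filed and its product quenches rhodamine fluorescence; 0% = enzyme reaction without inhibitor and -100% = no enzyme wells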
#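 Step 1, compound plus 15 nM Sfp-PPTase, 15 min, room temperature. Step 2, add rhodamine-CoA (5 uM) and BHQ-2-YbbR (12.5 uM). Step 3, read 525/598 nm fluorescence at 0 and 30 min.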
# G9a inh – inhibitors of human histone lysine methyltransferase G9a; G9a H3K9 monomethylation, AlphaScreen, 2 h; actives 8.8% (n = 350,000); Potency, µM (series often up to 102 µM), for the others: at the highest dose activity, negative = inhibition, usual class: inhibitors; AID 504332; Q96KQ7; note: % is set by controls: 0 for no effect and ±100 for the full control effect; nearly all actives have a fitted effect of over 75% in size
# Target sequence (Q96KQ7 913-1193 limits assumed): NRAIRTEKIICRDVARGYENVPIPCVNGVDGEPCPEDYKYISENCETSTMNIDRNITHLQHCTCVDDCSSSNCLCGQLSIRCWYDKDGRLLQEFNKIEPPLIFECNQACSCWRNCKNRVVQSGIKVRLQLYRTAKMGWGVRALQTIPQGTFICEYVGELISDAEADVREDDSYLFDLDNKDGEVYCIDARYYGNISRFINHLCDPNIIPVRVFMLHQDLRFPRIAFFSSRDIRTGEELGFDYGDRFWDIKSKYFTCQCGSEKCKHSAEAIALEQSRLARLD
#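 Signal arises when biotinylated H3K9 peptide, once monomethylated, bridges streptavidin donor and antibody-captured acceptor beads. Enzyme at 20 nM was preincubated 15 min with test compounds; peptide 500 nM and SAM 20 uM then reacted for 2 h.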
# BAZ2B inh – inhibitors of human BAZ2B bromodomain | AlphaScreen BAZ2B-H3K14Ac peptide displacement | actives 4.4% (n = 360,000) | Potency, µM (doses to about 114 µM), without a hit: at the highest dose activity change, negative = inhibition, actives largely listed as inhibitors | Q9UIF8 | AID 504333; note: % is set by controls: 0 for no effect and ±100 for the full control effect; nearly all actives have a fitted effect of over 60% in size
#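 Compounds, titrated to a top concentration of 110 uM, were incubated 30 min at room temperature with preformed BAZ2B/acetyl-K14 H3 peptide complex (50 nM each). Proximity signal was measured by AlphaScreen after 20 min with beads.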
# L3MBTL1 inh – inhibitors of human L3MBTL1. AlphaScreen L3MBTL1–H3K9me1 peptide binding. Potency, µM (titrated, usually from 57.1 µM), inactives show at the highest dose activity, negative = inhibition, hits mostly inhibitors. actives 0.66% (n = 230,000). AID 485360; note: % is set by controls: 0 for no effect and ±100 for the full control effect; nearly all actives have a fitted effect of over 60% in size
#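 AlphaScreen proximity signal between nickel-chelate acceptor and streptavidin donor beads (final 10 ug/mL) reports binding of 50 nM L3MBTL1 to 75 nM biotin-H3 K9me1 peptide; complex incubated with compounds 30 min at room temperature; cefsulodin titration as control.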
# JMJD2A Tudor – blocks the human JMJD2A Tudor domain; O75164; AlphaScreen JMJD2A-Tudor / H3K4me3 peptide binding; Potency, µM (highest dose often 114 µM), for the others: top-dose activity change, negative = inhibition, most hits filed as inhibitors; actives 4.4% (n = 390,000); AID 504339; note: % is set by controls: 0 for no effect and ±100 for the full control effect; nearly all actives have a fitted effect of over 50% in size
# HP1b binding inh – HP1-beta chromodomain-methylated histone interaction inhibition; P83916; AlphaScreen HP1-beta / biotin-H3K9me3 peptide binding; Potency, µM (series often up to 114 µM), for inactives: at the highest dose activity change, negative = inhibition, hits mostly inhibitors; actives 0.56% (n = 390,000); AID 540317; note: nearly all actives have a fitted effect of over 70% in size
# Target sequence (P83916 whole entry, looked up): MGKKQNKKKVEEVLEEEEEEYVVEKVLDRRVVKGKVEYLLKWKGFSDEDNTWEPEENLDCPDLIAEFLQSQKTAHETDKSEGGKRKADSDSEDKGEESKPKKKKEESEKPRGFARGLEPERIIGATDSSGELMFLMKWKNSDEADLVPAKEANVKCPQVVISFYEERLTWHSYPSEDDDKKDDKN
#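 AlphaScreen: HP1-beta (50 nM) preformed 30 min with biotin-H3(1-18)K9me3 peptide (50 nM) in PBS pH 7.4, 0.01% Tween-20. Compound added for 30 min at RT, then streptavidin donor/nickel chelate acceptor beads (10 ug/mL) for 30 min.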
# * = called active by the depositor; i = inactive; ? = inconclusive; . = not tested or not shown; [ ] = dose if it differs, or a comment. Compounds with a hit are over-represented: about 12% of the library has one in this group of screens. Calls come from the whole dose curve; as a rule, active = well fitted curve in the direction sought with a large enough effect; inconclusive = small, poorly fitted or top-dose-only effect, or another doubt; inactive = no such curve, though single readings can be large; an effect the other way counts as inactive or inconclusive. Potency is the fitted concentration of half-maximal effect.
SMILES,Sfp inh,G9a inh,BAZ2B inh,L3MBTL1 inh,JMJD2A Tudor,HP1b binding inh
COc1ccc(/C=N/Nc2ccccn2)cc1O,50.1µM*,.,-16.2%,-4.5%,-8.1%,4.1%
Cc1ccc(/C=N/NC(=O)CN2C(=O)CSc3ccccc32)o1,?,44.7µM*,-1.6%,.,-5.2%,25.0%
COc1ccc(NC(=O)c2ccc(-c3ccc([N+](=O)[O-])cc3)o2)cc1,-76.0%,?,-0.7%,.,-9.8%,17.9%
COC(=O)c1[nH]c2ccccc2c1NC(=O)/C=C/c1ccc2c(c1)OCO2,-17.3%,1.1%[59 µM],-29.5%,-1.7%,1.3%,19.1%
CC(C)c1ccc(NC(=O)[C@@H]2CCC(=O)N2C2OC(=O)c3ccccc32)cc1 (some centres undefined),5.4%,10.3%[12.7 µM],-4.9%,.,-13.6%,22.9%
COc1cc(N=Nc2c(C)n(C)n(-c3ccccc3)c2=O)ccc1N,10.0%,50.1µM*,-24.6%,.,-10.0%,11.2%
CCN(CCCNC(=O)C1CCN(S(=O)(=O)CC)CC1)c1cccc(C)c1,9.5%,?,-34.9%,-2.9%,-22.6%,6.7%
COc1ccccc1NC1=C(N2CCCCC2)C(=O)c2ccccc2C1=O,3.6%,6.31µM*,31.6µM*,-27.7%,39.8µM*,?
O=C(C1=C(O)C(=O)N(CCN2CCOCC2)C1c1ccncc1)c1ccco1 (centres undefined),2.0%,?,-26.4%,-0.9%,13.7%,8.5%
Cc1nc(Nc2ccc(Cl)c(Cl)c2)sc1C(=O)Nc1ccccc1,5.2%,?,-32.3%,-1.4%,22.4µM*,-13.1%
N#C/C(=N\Nc1cccc(C(F)(F)F)c1)C(=O)c1csc(-c2cccnc2)n1,-0.1%,?,28.2µM*,?,?,2.6%
CCc1ccc(NCc2cc3cc(OC)c(OC)cc3n(CC(=O)Nc3cc(C)ccc3C)c2=O)cc1,.,-1.2%[59 µM],-22.5%,.,-14.8%,16.0%
O=C1CCN=C(Nc2ccc(F)cc2)N1Cc1ccccc1,-18.6%,39.8µM*,?,.,-18.9%[57.1 µM],34.9%
Cc1nc(Nc2ccc(Cl)cc2Cl)sc1C(=O)Nc1ccccc1,7.9%,21.0%[59 µM],-4.3%,7.1%,-10.4%,17.3%
Cn1cnnc1SCC(=O)NNC(=O)c1ccc(Cl)cc1,6.7%,16.9%,0.5%,1.7%,-3.4%,19.2%
COCC(C)n1c(-c2ccc3c(c2)NC(=O)CO3)csc1=Nc1ccc(OC(F)F)cc1 (centres undefined),1.6%,-4.1%[12.7 µM],12.6µM*,.,?,?
Cc1c(S(=O)(=O)N2CCc3ccccc3C2)c(=O)n(C)c(=O)n1C,15.8%,50.1µM*,10.2%,-2.2%,0.7%,22.2%
O=c1c(O)c(-c2ccc(O)cc2)oc2ccc(O)cc12,15.5%,.,.,.,.,.
Cc1cc(C)c2nc(-c3ccccn3)cc(C(=O)NCc3ccco3)c2c1,56.2µM*,-10.0%[59 µM],?,.,?,13.2%
COc1ccc(C(=O)NNC(=O)CSc2nc(C(C)C)nc3ccccc23)cc1,14.7%,9.3%,0.8%,.,-8.6%,36.0%
Cc1ccccc1CNC(=O)C1CCN(S(=O)(=O)Cc2ccccc2)CC1,.,-38.0%[59 µM],2.2%,.,4.6%,29.5%
CC12CCC3C(CCC4CC(O)CCC43C)C1CC=C2c1ccccc1 (centres undefined),6.6%,.,.,.,.,.
COC(=O)C1=C(C)N=c2s/c(=C/c3ccoc3)c(=O)n2C1c1ccccc1 (centres undefined),79.4µM*,?,?,.,?,?
Cc1ccc(NC2CCCN(C(=O)c3cccnc3)C2)cc1C (centres undefined),11.2%,-1.1%,-16.5%,.,3.0%,19.9%
O=C(COC(=O)CCc1nc2ccccc2s1)Nc1ncc(Cl)cc1Cl,1.7%,44.7µM*,?,-9.8%,-22.6%,20.6%
SMILES,Sfp inh,G9a inh,BAZ2B inh,L3MBTL1 inh,JMJD2A Tudor,HP1b binding inh
CCN(CC)Cc1c(C(=O)N2CCc3ccccc3C2)nc2ccc(Cl)cn12,-9.0%,7.9%[0.501 µM],?,-0.5%,-6.6%,30.1%
COc1ccc(NC(=O)CSc2ncccc2C(=O)O)cc1OC,.,?,56.2µM*,.,-10.1%,21.2%
COc1ccccc1Nc1nc(-c2sc(NC(=O)C(C)(C)C)nc2C)cs1,-14.4%,?,?,-6.5%,63.1µM*,-28.6%
Cc1ccc(S(=O)(=O)NNC(=O)c2cnn(-c3ccc(Cl)cc3)c2C(F)(F)F)cc1,4.7%,56.2µM*,-20.6%,-13.4%,-17.4%,1.4%
Cc1ccc(C(=O)CC2(O)C(=O)N(Cc3ccccc3)c3ccccc32)o1 (centres undefined),24.9%,-5.9%[59 µM],-8.2%,7.9%[11.4 µM],-22.9%,4.9%
O=c1c(-c2n[nH]c(=S)n2-c2ccccc2)cccn1Cc1cccc(Cl)c1,12.8%,3.55µM*,-17.2%,20.0%,28.2µM*,10.6%
COc1ccc(/C=C2\SC(=O)NC2=S)cc1OC,25.1µM*,6.31µM*,39.8µM*,-11.1%,79.4µM*,?
Cc1ccc(CS(=O)(=O)Cc2ccc(C(=O)NCc3ccccn3)o2)cc1,50.1µM*,?,-8.7%,-3.5%,-8.7%,38.6%
COCCCn1c(=N)c(C(=O)NCc2cccnc2)cc2c(=O)n3cccc(C)c3nc21,.,-3.5%[59 µM],-10.2%,.,-26.0%,2.7%
O=C(c1ccc2c(c1)N(Cc1cccc(Cl)c1)C(=O)c1ccccc1S2(=O)=O)N1CCc2ccccc21,.,?,-9.9%,.,-21.2%,1.5%
O=C(O)C1CCCCC1C(=O)Nc1ccc2c(c1)OCCO2 (centres undefined),8.9%,2.51µM*,-0.9%,7.7%,-15.4%,16.5%
O=[N+]([O-])c1ccc(Cl)c(CN2CCCCCC2)c1,-4.2%,25.1µM*,56.2µM*,-9.8%,1.26µM*,?
CC1CN(CCOc2ccc(F)cc2)CC(C)O1 (centres undefined),-19.8%,7.08µM*,50.1µM*,1.4%,20µM*,?
C/C(=N\NC(=O)c1cc(C)nc2ccccc12)c1cccs1,-20.9%,-4.5%,-2.6%,7.2%,-11.9%,24.9%
NC(=O)c1ccc(/C=N/O)nc1,-68.3%,3.55µM*,31.6µM*,?,17.8µM*,21.4%
Cc1cccc(C)c1NC(=O)C(c1ccccc1)N1CCC1=O (centres undefined),13.8%,57.3%[12.7 µM],11.2%,6.0%,39.8µM*,-12.6%
[O-]/C(=C(\C(=S)Nc1cccc2ccccc12)[n+]1ccccc1)c1ccc(OC(F)F)cc1,44.7µM*,44.7µM*,35.5µM*,?,-29.1%[57.1 µM],-24.3%
CC(C)c1ccc(NC2=NCC(=O)N2Cc2cccs2)cc1,5.8%,?,?,6.9%,-4.9%,44.2%

# Source: PubChem BioAssay
